According to PubChem BioAssay (NCATS):
Results filed as inconclusive are left out. Where a call stands in place of a potency, no number is given. Active and inactive are the calls of the source. Calls come from the whole dose curve; as a rule, active = well fitted curve in the direction sought with a large enough effect; inconclusive = small, poorly fitted or top-dose-only effect, or another doubt; inactive = no such curve, though single readings can be large; an effect the other way counts as inactive or inconclusive.

Experiments:
[1] = target: ATP-dependent 6-phosphofructokinase (Trypanosoma brucei brucei) (UniProt O15648); assay: qHTS Assay to Find Inhibitors of T. brucei phosphofructokinase: hit validation (AID 492961)
Sequence of ATP-dependent 6-phosphofructokinase (Trypanosoma brucei brucei) (O15648 whole entry, looked up): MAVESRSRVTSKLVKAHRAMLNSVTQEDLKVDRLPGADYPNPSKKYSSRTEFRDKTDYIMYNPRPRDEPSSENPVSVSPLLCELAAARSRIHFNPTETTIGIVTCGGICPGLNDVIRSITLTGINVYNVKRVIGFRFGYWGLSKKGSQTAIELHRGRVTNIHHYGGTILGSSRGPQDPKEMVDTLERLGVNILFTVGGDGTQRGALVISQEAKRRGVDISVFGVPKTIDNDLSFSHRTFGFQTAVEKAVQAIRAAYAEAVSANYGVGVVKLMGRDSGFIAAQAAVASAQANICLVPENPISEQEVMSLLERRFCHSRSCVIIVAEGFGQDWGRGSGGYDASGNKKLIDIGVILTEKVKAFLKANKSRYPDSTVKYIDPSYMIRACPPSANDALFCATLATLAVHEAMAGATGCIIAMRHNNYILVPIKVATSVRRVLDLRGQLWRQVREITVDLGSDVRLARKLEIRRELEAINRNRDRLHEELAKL
Procedure, shortened: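 Luminescence from ADP-Glo reports ADP generated as T. brucei PFK (1.25 nM) phosphorylates 0.5 mM fructose-6-phosphate using 0.1 mM ATP. Reactions ran 45 min at room temperature, pH 8.0.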

[2] = target: Luciferin 4-monooxygenase (Photinus pyralis) (UniProt P08659); assay: Biochemical firefly luciferase enzyme assay for NPC (AID 624030);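 note: purified P. pyralis luciferase at 10 nM with luciferin and ATP substrate; nearly all actives have a fitted effect of over 70% in size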
Sequence of Luciferin 4-monooxygenase (Photinus pyralis) (P08659 whole entry, looked up): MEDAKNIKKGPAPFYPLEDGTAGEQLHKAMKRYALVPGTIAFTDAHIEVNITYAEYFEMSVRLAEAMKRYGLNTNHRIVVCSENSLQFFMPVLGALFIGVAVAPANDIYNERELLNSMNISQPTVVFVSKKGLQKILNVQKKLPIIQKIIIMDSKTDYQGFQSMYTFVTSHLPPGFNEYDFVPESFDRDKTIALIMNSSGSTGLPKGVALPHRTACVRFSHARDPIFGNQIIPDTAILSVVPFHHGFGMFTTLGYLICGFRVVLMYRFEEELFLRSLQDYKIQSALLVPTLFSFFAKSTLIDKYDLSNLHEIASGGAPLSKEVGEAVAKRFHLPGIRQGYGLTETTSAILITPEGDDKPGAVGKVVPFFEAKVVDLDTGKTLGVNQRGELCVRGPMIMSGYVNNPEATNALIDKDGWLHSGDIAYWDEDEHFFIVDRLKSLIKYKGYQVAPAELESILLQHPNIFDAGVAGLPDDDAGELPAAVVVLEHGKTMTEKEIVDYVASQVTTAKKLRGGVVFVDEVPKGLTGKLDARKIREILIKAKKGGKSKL
Procedure, shortened: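 Purified P. pyralis luciferase at 10 nM in 50 mM Tris Acetate (final), luminescence read within 5 minutes of enzyme addition to compounds. Activity normalised to PTC124 versus DMSO; concentration-response curves classed by r2, magnitude and activity.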

7G8 = assay: qHTS profiling for inhibitors of Plasmodium falciparum proliferation (AID 504749); note: nearly all actives have a fitted effect of over 60% in size; note: potency is the fitted concentration of half-maximal effect; conditions: P. falciparum in erythrocytes, SYBR Green DNA, 72 h; series mostly up to 28.7 µM
Procedure, shortened: (§1)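 Each compound contacts P. falciparum-infected red blood cells for 72 h at 37 C; lysis buffer (Tris, EDTA, saponin, Triton X, SYBR Green I) is added and fluorescence measured next morning; values normalized to controls.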

CP192 = assay: as above; conditions: P. falciparum in erythrocytes, SYBR Green DNA, 72 h; series mostly up to 28.7 µM
Procedure, shortened: as §1

CP201 = assay: as above; conditions: P. falciparum in erythrocytes, SYBR Green DNA, 72 h; series mostly up to 28.7 µM
Procedure, shortened: as §1

CP203 = assay: as above; conditions: P. falciparum in erythrocytes, SYBR Green DNA, 72 h; series mostly up to 28.7 µM
Procedure, shortened: as §1

CP211 = assay: as above; conditions: P. falciparum in erythrocytes, SYBR Green DNA, 72 h; series mostly up to 28.7 µM
Procedure, shortened: as §1

CP262 = assay: as above; conditions: P. falciparum in erythrocytes, SYBR Green DNA, 72 h; series mostly up to 28.7 µM
Procedure, shortened: as §1

CP315 = assay: as above; conditions: P. falciparum in erythrocytes, SYBR Green DNA, 72 h; series mostly up to 28.7 µM
Procedure, shortened: as §1

CP325 = assay: as above; conditions: P. falciparum in erythrocytes, SYBR Green DNA, 72 h; series mostly up to 28.7 µM
Procedure, shortened: as §1

Dd2 = assay: as above; conditions: P. falciparum in erythrocytes, SYBR Green DNA, 72 h; series mostly up to 28.7 µM
Procedure, shortened: as §1

JCK = assay: as above; conditions: P. falciparum in erythrocytes, SYBR Green DNA, 72 h; series mostly up to 28.7 µM
Procedure, shortened: as §1

PC49 = assay: as above; conditions: P. falciparum in erythrocytes, SYBR Green DNA, 72 h; series mostly up to 28.7 µM
Procedure, shortened: as §1

FAB9 = assay: as above; conditions: P. falciparum in erythrocytes, SYBR Green DNA, 72 h; series mostly up to 28.7 µM
Procedure, shortened: as §1

CP305 = assay: as above; conditions: P. falciparum in erythrocytes, SYBR Green DNA, 72 h; series mostly up to 28.7 µM
Procedure, shortened: as §1

[3] = qHTS for Inhibitors of Plasmodium falciparum (DD2) proliferation (AID 504314);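 note: parasite DNA measured by SYBR Green fluorescence after red cell lysis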
Procedure, shortened: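 P. falciparum Dd2 is grown in erythrocytes with test compound for 72 h at 37C under 5% CO2. Growth is scored by SYBR Green I fluorescence after detergent lysis, relative to artemisinin (0.29 uM) and DMSO controls.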

Row | Structure (SMILES) | Potency [1] | Potency [2] | Potency (7G8) | Potency (CP192) | Potency (CP201) | Potency (CP203) | Potency (CP211) | Potency (CP262) | Potency (CP315) | Potency (CP325) | Potency (Dd2) | Potency (JCK) | Potency (PC49) | Potency (FAB9) | Potency (CP305) | Potency [3]
1 | COC(=O)C1[C@@H](OC)C(OC(=O)COc2ccc(OC)cc2)C[C@@H]2CN3CCc4c([nH]c5cc(OC)ccc45)[C@H]3C[C@H]12 (stereo partly specified) | inactive | inactive | 7.94 µM (active) | inactive | inactive | inactive | inactive | inactive | inactive | inactive | 10 µM (active) | inactive | inactive |  |  | 
2 | CCC1OC(=O)C[C@H](O)C(C)[C@@H](O[C@@H]2OC(C)C(O)C(N(C)C)C2O)C(CCN2CC(C)CC(C)C2)CC(C)C(=O)/C=C/C(C)=C\[C@@H]1COC1OC(C)C(O)C(OC)C1OC (stereo partly specified) | inactive | inactive |  |  |  |  |  |  |  |  | 3.98 µM (active) |  |  | inactive |  | 
3 | CC1=C(/C=C/C(C)=C\C=C\C(C)=C\C=C\C=C(C)\C=C\C=C(C)\C=C\C2=C(C)C[C@@H](O)CC2(C)C)C(C)(C)C[C@H](O)C1 | inactive | inactive | 1.26 µM (active) | inactive | inactive | inactive | inactive | inactive | inactive | inactive | 11.2 µM (active) |  | 7.08 µM (active) | inactive | inactive | 
4 | Cc1cnc(NC(=O)C2C(=O)c3ccccc3S(=O)(=O)N2C)s1 (stereo unspecified) | inactive |  |  | inactive | inactive | inactive | inactive | inactive | inactive | inactive | inactive | inactive | inactive | inactive | inactive | 
5 | C[C@@H]1CC2[C@@H]3C[C@H](F)C4=CC(=O)C(Cl)=C[C@]4(C)[C@@]3(F)[C@H](O)C[C@]2(C)[C@@]1(O)C(=O)CO (stereo partly specified) | inactive | inactive | 8.91 µM (active) | inactive | inactive |  | inactive | inactive | inactive | inactive | inactive | inactive | inactive | inactive | inactive | 
6 | C=C1CC2C3C=C(C)C4=CC(=O)CCC4(C)C3CCC2(C)[C@@]1(OC(C)=O)C(C)=O (stereo partly specified) | inactive | inactive | 12.6 µM (active) | inactive |  |  |  |  |  |  | inactive | inactive | inactive | inactive |  | 
7 | O=C(NC(CO)C(O)c1ccc([N+](=O)[O-])cc1)C(Cl)Cl (stereo unspecified) | inactive | inactive |  |  | inactive | inactive |  |  | inactive | 6.01 µM (active) | 8.91 µM (active) | inactive | inactive | inactive |  | 
8 | CCCCC(=O)OC1CCC2C3CCc4cc(O)ccc4C3CC[C@]12C (stereo partly specified) | inactive | inactive |  | inactive | inactive | inactive | inactive | inactive | inactive | inactive |  | inactive | inactive | inactive | inactive | 
9 | COc1ccc(-c2nc3c(c4c2C[C@H](c2ccccc2)OC4)CN(C(=O)C2CCCCC2)CC3)c(C)c1 |  |  |  |  |  |  |  |  |  |  |  |  |  |  |  | inactive
10 | Nc1nc(Cl)nc2c1ncn2[C@@H]1O[C@H](CO)[C@H](O)C1F (stereo partly specified) | inactive |  |  | inactive | inactive | inactive | inactive | inactive | inactive | inactive | inactive | inactive | inactive | inactive | inactive | 
11 | COC(=O)C1=C(C(=O)OC)[C@@H]2Nc3ccccc3[C@@]23C[C@@H](C(=O)OC)N(S(=O)(=O)c2ccc([N+](=O)[O-])cc2)C3=N1 |  |  |  |  |  |  |  |  |  |  |  |  |  |  |  | inactive
12 | Cc1cncc(C(=O)O)[n+]1[O-] | inactive | inactive | inactive | inactive | inactive |  | inactive | inactive | inactive | inactive | inactive | inactive | inactive | inactive | inactive | 
13 | C=CCN1c2ccccc2[C@]23C[C@@H](C(=O)OC)N(S(=O)(=O)c4ccc(C(F)(F)F)cc4)C2=NC(C(=O)OC)=C(C(=O)OC)[C@H]13 |  |  |  |  |  |  |  |  |  |  |  |  |  |  |  | inactive
14 | C=C1N[C@]2(C(=O)COC(C)=O)[C@@H](C[C@H]3[C@@H]4CCC5=CC(=O)C=C[C@]5(C)[C@H]4[C@@H](O)C[C@@]32C)O1 | inactive | inactive |  | inactive |  |  |  |  | inactive |  | inactive | inactive | inactive | inactive |  | 
15 | COC(=O)C1=C(C(=O)OC)[C@@H]2Nc3ccccc3[C@@]23C[C@@H](C(=O)OC)N(C(=O)CC(C)C)C3=N1 |  |  |  |  |  |  |  |  |  |  |  |  |  |  |  | inactive
16 | C=C1CCC(O)C/C1=C/C=C1\CCC[C@]2(C)[C@@H]([C@H](C)/C=C/[C@H](C)C(C)C)CC[C@@H]12 (stereo partly specified) | inactive | inactive | 10 µM (active) | inactive | inactive | inactive | inactive | inactive | inactive | inactive |  | 708 nM (active) |  | inactive | inactive | 
